Among the test systems are NCI-H23 lung; NCI-H226 lung; NCI-H322M lung; HOP-62 NSCLC; NCI-H460 lung; HOP-92 NSCLC; NCI-H522 lung; A549/ATCC NSCLC; 786-0 renal; COLO 205 colon; DU-145 prostate; K-562 leukemia; MALME-3M melanoma; MDA-MB-231 breast; SF-268 CNS; SF-295 CNS; SF-539 CNS; M14 melanoma.
Common to all, as to assay: NCI-60 one-dose screen, 48 h (100 = growth as untreated, 0 = no growth, -100 = all killed)
Details in all cases: 10 µM unless noted

The record followed here is PubChem BioAssay (NCI).

About 83,000 compounds went through this panel and 20% of them were active in at least one assay; those are over-represented in the sample as a whole.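 Plates (96-well) were seeded with cells, treated with compound at one concentration, and incubated for 48 hours before percent growth was determined.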 Values without a mark were called inactive. Active and inactive are the calls of the source. The calls were made as follows: active = growth percent below 10; inactive = the rest.

As for `c1cc[n+](Cc2c3ccccc3cc3c2ccc2ccccc23)cc1`, the growth in the assay with NCI-H23 lung was 16.9%; in the assay on NCI-H226 lung it was 26.3%; with NCI-H322M lung it was 53.9%; in the assay with HOP-62 NSCLC, 23.7%; in the assay with NCI-H460 lung, 42.8%; with HOP-92 NSCLC, 25%. Besides, the growth in the assay with NCI-H522 lung was 18.4%; with A549/ATCC NSCLC it was 63.7%; in the assay on 786-0 renal, 38%; in the assay on COLO 205 colon, 2.06% (active); with DU-145 prostate it was 57.2%; in the assay on K-562 leukemia it was 16.4%. The growth in the assay with MALME-3M melanoma was -23.5% (active); with MDA-MB-231 breast it was 72.1%; in the assay on SF-268 CNS, 7.4% (active); in the assay on SF-295 CNS it was 4.38% (active); in the assay with SF-539 CNS, 13.6%; in the assay with M14 melanoma, 62.3%.

With `O=C(c1ccccc1)C(c1ccccc1)N1CCOCC1` (configuration not stated), the growth in the assay on NCI-H23 lung was 96.9%; with NCI-H226 lung it was 94.8%; in the assay on NCI-H322M lung, 105%; in the assay on HOP-62 NSCLC it was 94.7%; in the assay on NCI-H460 lung, 103%; in the assay on HOP-92 NSCLC it was 103%. Also, the growth in the assay on NCI-H522 lung was 90.4%; in the assay on A549/ATCC NSCLC, 90.2%; in the assay on 786-0 renal, 104%; with COLO 205 colon, 109%; in the assay with DU-145 prostate, 107%; with K-562 leukemia, 96%. For the same compound, the growth with MALME-3M melanoma is 103%; in the assay with MDA-MB-231 breast, 105%; with SF-268 CNS it was 99.1%; with SF-295 CNS, 94.9%; in the assay with SF-539 CNS, 101%; in the assay on M14 melanoma, 99.8%.

Regarding `COC(=O)[C@]12CC[C@@H](C)[C@H](C)[C@@H]1C1=CC[C@@H]3[C@@]4(C)C(c5cnco5)=C[C@@](C)(CO)C4=CC[C@@]3(C)[C@]1(C)CC2`, the growth with NCI-H23 lung was 47.8%; with NCI-H226 lung it was 60%; in the assay on NCI-H322M lung, 86.5%; in the assay with HOP-62 NSCLC, 93.7%; in the assay with NCI-H460 lung it was 8.07% (active); in the assay with HOP-92 NSCLC it was 41.8%. In addition, the growth is 33.9% with NCI-H522 lung; 47.1% in the assay with A549/ATCC NSCLC; 70.5% in the assay with 786-0 renal; 27.2% in the assay with COLO 205 colon; 29.4% in the assay with DU-145 prostate; 30.8% in the assay on K-562 leukemia. Further, the growth in the assay on MALME-3M melanoma was 87.6%; with MDA-MB-231 breast, 58.8%; in the assay on SF-268 CNS, 63%; in the assay with SF-295 CNS, 31.2%; with SF-539 CNS, 66.4%; in the assay on M14 melanoma it was 63.4%.

As for `CCc1cc2c(c3ccc(C(=O)CBr)cc13)CCCC2`, the growth in the assay on NCI-H23 lung is 89.1%; in the assay on NCI-H226 lung, 92.2%; in the assay with NCI-H322M lung, 77.5%; in the assay with HOP-62 NSCLC, 91.6%; in the assay with NCI-H460 lung, 109%; in the assay on HOP-92 NSCLC, 109%. The growth with NCI-H522 lung is 88.3%; in the assay on A549/ATCC NSCLC it was 93%; in the assay on 786-0 renal, 99.7%; with COLO 205 colon it was 102%; with DU-145 prostate, 107%; with K-562 leukemia it was 86.4%. Also, the growth was 95.9% with MALME-3M melanoma; 99.8% in the assay with MDA-MB-231 breast; 92.2% with SF-268 CNS; 105% in the assay on SF-295 CNS; 98.3% with SF-539 CNS; 107% in the assay on M14 melanoma.

On to `C[N+](C)(CCOC(c1ccccc1)c1ccccc1)CC(=O)OCc1ccccc1`, for which the growth with NCI-H23 lung was 101%; with NCI-H226 lung, 91.8%; in the assay on NCI-H322M lung it was 90.6%; with HOP-62 NSCLC it was 97.8%; with NCI-H460 lung it was 110%; in the assay with HOP-92 NSCLC it was 106%. For the same compound, the growth was 93.8% with NCI-H522 lung; 102% with A549/ATCC NSCLC; 105% in the assay with 786-0 renal; 103% with COLO 205 colon; 105% in the assay on DU-145 prostate; 126% with K-562 leukemia. Further, the growth in the assay on MALME-3M melanoma is 99.7%; in the assay on MDA-MB-231 breast, 113%; with SF-268 CNS, 106%; with SF-295 CNS it was 103%; with SF-539 CNS, 105%; with M14 melanoma, 91.3%.

For `CCN(CC)C(=O)C[N+](C)(C)CCOC(c1ccccc1)c1ccccc1`, the growth in the assay with NCI-H23 lung was 95.2%; in the assay with NCI-H226 lung, 102%; in the assay with NCI-H322M lung it was 104%; in the assay with HOP-62 NSCLC, 103%; in the assay on NCI-H460 lung, 109%; in the assay on HOP-92 NSCLC it was 113%. In addition, the growth with NCI-H522 lung was 105%; in the assay on A549/ATCC NSCLC, 101%; in the assay on 786-0 renal, 102%; in the assay with COLO 205 colon it was 112%; in the assay with DU-145 prostate, 103%; in the assay on K-562 leukemia, 109%. Also, the growth in the assay on MALME-3M melanoma is 98.5%; with MDA-MB-231 breast, 117%; in the assay with SF-268 CNS it was 103%; in the assay with SF-295 CNS it was 99.5%; in the assay on SF-539 CNS it was 102%; in the assay with M14 melanoma, 100%.

For `Cc1cc2c3c(cccc3c1)C(=O)c1ccccc1-2`, the growth was 81% in the assay on NCI-H23 lung; 96.6% with NCI-H226 lung; 82.3% in the assay on NCI-H322M lung; 99.3% in the assay on HOP-62 NSCLC; 102% in the assay on NCI-H460 lung; 108% with HOP-92 NSCLC. In addition, the growth with NCI-H522 lung is 95%; in the assay on A549/ATCC NSCLC, 104%; with 786-0 renal, 104%; in the assay with COLO 205 colon it was 93.4%; with DU-145 prostate it was 98.9%; with K-562 leukemia, 98.8%. In addition, the growth in the assay with MALME-3M melanoma is 90.8%; in the assay on MDA-MB-231 breast, 92.6%; in the assay on SF-268 CNS, 92%; with SF-295 CNS, 103%; in the assay with SF-539 CNS it was 97.2%; in the assay with M14 melanoma, 92.6%.

`NS(=O)(=O)c1ccc(CCN2C(=O)/C(=C\c3ccc(Cl)cc3)C=C2c2ccc3ccccc3c2)cc1`: the growth is 95.4% in the assay with NCI-H23 lung; 80.8% with NCI-H226 lung; 92.4% with NCI-H322M lung; 72% with HOP-62 NSCLC; 102% in the assay on NCI-H460 lung; 94% with HOP-92 NSCLC. Further, the growth in the assay on NCI-H522 lung is 60.9%; with A549/ATCC NSCLC, 62%; in the assay on 786-0 renal, 93.4%; with COLO 205 colon it was 100%; in the assay on DU-145 prostate, 108%; in the assay on K-562 leukemia, 96.4%. Moreover, the growth in the assay with MALME-3M melanoma is 98.8%; with MDA-MB-231 breast, 90.5%; with SF-268 CNS, 103%; in the assay with SF-295 CNS, 99.1%; in the assay with SF-539 CNS it was 101%; with M14 melanoma it was 95%.

As for `CCCCCCC1(/C=N/NC(N)=O)NC(=O)NC1=O` (configuration not stated), the growth in the assay with NCI-H23 lung is 94%; with NCI-H226 lung, 91.4%; with NCI-H322M lung it was 102%; with HOP-62 NSCLC it was 78.3%; in the assay on NCI-H460 lung, 111%; in the assay with HOP-92 NSCLC, 110%. Besides, the growth in the assay on NCI-H522 lung was 58%; in the assay with A549/ATCC NSCLC it was 70.5%; in the assay with 786-0 renal, 98.2%; in the assay with COLO 205 colon it was 91.9%; with DU-145 prostate, 107%; in the assay on K-562 leukemia, 102%. Besides, the growth in the assay with MALME-3M melanoma was 103%; in the assay with MDA-MB-231 breast, 110%; with SF-268 CNS, 99.3%; with SF-295 CNS, 98.1%; in the assay on SF-539 CNS, 96.3%; in the assay on M14 melanoma, 97.3%.
